# Measured values taken from the supplement of paper PMC8728848.
# This excerpt belongs to a sample that is enriched for the strongest signals.
# B1: Galatrox (Botrops atrox), P0DM53 (protein)
# chain: NNCPQDWLPMNGLCYKIFDELKAWKDAEMFCRKYKPGCHLASIILYGESPEWAEGHSEVWLGLWDKKKDFSWEWTDR
# How the values were obtained:
# Assay in all cases: glycan array binding signal (z-score within array); higher = stronger binding
# Conditions in all cases: glycan notation: IUPAC condensed, linker removed
# [1] = molecular target: Fuc(a1-2)Gal(b1-3)GlcNAc(b1-3)[Fuc(a1-3)[Gal(b1-4)]GlcNAc(b1-6)]Gal(b1-4)Glc
# Procedure, shortened: (§1)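 The Consortium for Functional Glycomics database supplied 3228 glycan arrays, of which those lacking an available protein sequence were dropped. The binding signal, a within-array Z-score, was averaged across arrays of the same protein sequence and across linkers. Negative scores can be read as non-binding.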
# [2] = molecular target: Fuc(a1-2)Gal(b1-4)GlcNAc(b1-3)GalNAc
# Procedure, shortened: as §1
# [3] = molecular target: Fuc(a1-2)Gal(b1-4)[Fuc(a1-3)]GlcNAc
# Procedure, shortened: as §1
# [4] = molecular target: Fuc(a1-2)Gal(b1-4)[Fuc(a1-3)]GlcNAc(b1-2)Man(a1-3)[Fuc(a1-2)Gal(b1-4)[Fuc(a1-3)]GlcNAc(b1-2)Man(a1-6)]Man(b1-4)GlcNAc(b1-4)GlcNAc
# Procedure, shortened: as §1
# [5] = molecular target: Fuc(a1-2)[GalNAc(a1-3)]Gal
# Procedure, shortened: as §1
# Gal(a1-3)Gal(b1-4)GlcNAc = molecular target: Gal(a1-3)Gal(b1-4)GlcNAc
# Procedure, shortened: as §1
# Gal(a1-6)Glc = molecular target: Gal(a1-6)Glc
# Procedure, shortened: as §1
# Gal(b1-3)Gal(b1-4)GlcNAc = molecular target: Gal(b1-3)Gal(b1-4)GlcNAc
# Procedure, shortened: as §1
# [6] = molecular target: Gal(b1-3)GlcNAc(b1-3)Gal(b1-4)Glc
# Procedure, shortened: as §1
# [7] = molecular target: Gal(b1-3)[Fuc(a1-4)]GlcNAc(b1-2)Man(a1-3)[Gal(b1-3)[Fuc(a1-4)]GlcNAc(b1-2)Man(a1-6)]Man(b1-4)GlcNAc(b1-4)[Fuc(a1-6)]GlcNAc
# Procedure, shortened: as §1
# [8] = molecular target: Gal(b1-3)[GlcNAc(b1-6)]GalNAc
# Procedure, shortened: as §1
# [9] = molecular target: Gal(b1-4)GlcNAc(a1-6)Gal(b1-4)GlcNAc
# Procedure, shortened: as §1
# [10] = molecular target: Gal(b1-4)GlcNAc(b1-2)Man(a1-3)[Gal(b1-4)GlcNAc(b1-2)Man(a1-6)]Man(b1-4)GlcNAc(b1-4)GlcNAc
# Procedure, shortened: as §1
# [11] = molecular target: Gal(b1-4)GlcNAc(b1-2)Man(a1-3)[Man(a1-6)]Man(b1-4)GlcNAc(b1-4)GlcNAc
# Procedure, shortened: as §1
# [12] = molecular target: Gal(b1-4)GlcNAc(b1-2)Man(a1-6)[Man(a1-3)]Man(b1-4)GlcNAc(b1-4)GlcNAc
# Procedure, shortened: as §1
# [13] = molecular target: Gal(b1-4)GlcNAc(b1-2)[Gal(b1-4)GlcNAc(b1-4)]Man(a1-3)[Gal(b1-4)GlcNAc(b1-2)Man(a1-6)]Man(b1-4)GlcNAc(b1-4)GlcNAc
# Procedure, shortened: as §1
# [14] = molecular target: Gal(b1-4)GlcNAc(b1-3)Gal(b1-4)GlcNAc
# Procedure, shortened: as §1
# [15] = molecular target: Gal(b1-4)GlcNAc(b1-3)Gal(b1-4)GlcNAc(b1-3)Gal(b1-4)GlcNAc
# Procedure, shortened: as §1
# [16] = molecular target: Gal(b1-4)GlcNAc(b1-3)Gal(b1-4)[Fuc(a1-3)]GlcNAc(b1-3)Gal(b1-4)[Fuc(a1-3)]GlcNAc
# Procedure, shortened: as §1
# [17] = molecular target: Gal(b1-4)GlcNAc(b1-3)[Gal(b1-4)GlcNAc(b1-6)]Gal(b1-4)GlcNAc
# Procedure, shortened: as §1
# [18] = molecular target: Gal(b1-4)GlcNAc(b1-6)GalNAc
# Procedure, shortened: as §1
# Gal3S(b1-3)GlcNAc = molecular target: Gal3S(b1-3)GlcNAc
# Procedure, shortened: as §1
# Kdn(a2-6)Gal(b1-4)GlcNAc = molecular target: Kdn(a2-6)Gal(b1-4)GlcNAc
# Procedure, shortened: as §1
# [19] = molecular target: Man(a1-2)Man(a1-3)[Man(a1-2)Man(a1-6)]Man
# Procedure, shortened: as §1
# [20] = molecular target: Man(a1-2)Man(a1-3)[Man(a1-2)Man(a1-6)]Man(a1-6)[Man(a1-2)Man(a1-2)Man(a1-3)]Man
# Procedure, shortened: as §1
# [21] = molecular target: Neu5Ac(a2-3)Gal(b1-3)GlcNAc6S
# Procedure, shortened: as §1
# [22] = molecular target: Neu5Ac(a2-3)Gal(b1-4)[Fuc(a1-3)]GlcNAc(b1-3)Gal(b1-4)GlcNAc
# Procedure, shortened: as §1
# [23] = molecular target: Neu5Ac(a2-3)Gal(b1-4)[Fuc(a1-3)]GlcNAc6S
# Procedure, shortened: as §1
# Neu5Ac(a2-3)GalNAc = molecular target: Neu5Ac(a2-3)GalNAc
# Procedure, shortened: as §1
# [24] = molecular target: Neu5Gc(a2-3)Gal(b1-3)GlcNAc
# Procedure, shortened: as §1
binder,measurement,setting,value
B1,glycan array binding signal (z-score),[1],-0.364
same,glycan array binding signal (z-score),[2],-0.36
same,glycan array binding signal (z-score),[3],-0.364
same,glycan array binding signal (z-score),[4],0.123
same,glycan array binding signal (z-score),[5],-0.357
same,glycan array binding signal (z-score),Gal(a1-3)Gal(b1-4)GlcNAc,-0.137
same,glycan array binding signal (z-score),Gal(a1-6)Glc,-0.37
same,glycan array binding signal (z-score),Gal(b1-3)Gal(b1-4)GlcNAc,3.61
same,glycan array binding signal (z-score),[6],0.413
same,glycan array binding signal (z-score),[7],-0.333
same,glycan array binding signal (z-score),[8],-0.192
same,glycan array binding signal (z-score),[9],3.28
same,glycan array binding signal (z-score),[10],1.27
same,glycan array binding signal (z-score),[11],0.001
same,glycan array binding signal (z-score),[12],1.15
same,glycan array binding signal (z-score),[13],3.31
same,glycan array binding signal (z-score),[14],3.16
same,glycan array binding signal (z-score),[15],3.28
same,glycan array binding signal (z-score),[16],3.31
same,glycan array binding signal (z-score),[17],4.18
same,glycan array binding signal (z-score),[18],2.44
same,glycan array binding signal (z-score),Gal3S(b1-3)GlcNAc,-0.363
same,glycan array binding signal (z-score),Kdn(a2-6)Gal(b1-4)GlcNAc,0.063
same,glycan array binding signal (z-score),[19],-0.378
same,glycan array binding signal (z-score),[20],-0.369
same,glycan array binding signal (z-score),[21],-0.36
same,glycan array binding signal (z-score),[22],2.3
same,glycan array binding signal (z-score),[23],-0.373
same,glycan array binding signal (z-score),Neu5Ac(a2-3)GalNAc,-0.364
same,glycan array binding signal (z-score),[24],-0.368
